D3 ag = D3 dopamine receptor (human) agonism | P35462 | D3R DiscoveRx beta-arrestin cells, luminescence, 90 min | max activation, % | hit rate 0.58% among 410,000; in the data active = max activation above about 30%
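Agonist mode: compounds and dopamine controls were applied to plated cells for 90 min at 37 degrees C after an overnight attachment at 1500 cells/well. Luminescent read-out followed 30 - 60 minutes at room temperature with DiscoveRx detection reagent.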
D3 antag = blocks the human D3 dopamine receptor. P35462. D3R cells, DiscoveRx beta-arrestin luminescence, antagonist mode; active compounds read low. max response, negative = inhibition, %. hit rate 2.5% among 360,000. AID 652054; in the data active = max response below about -50%
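Cells expressing the human receptor were seeded at 1500 cells/well, incubated overnight at 37 degrees C in 5% CO2, then exposed to library compounds with dopamine controls for 90 minutes at 37 degrees C before luminescent detection.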
D1 agonist = agonists of human D1 dopamine receptor | HEK293 T-REx D1 cells, calcium flux, agonist mode | activation, % at 2 µM | hit rate 1% among 360,000; in the data active = activation above about 30%
Target sequence (P21728 whole entry, looked up): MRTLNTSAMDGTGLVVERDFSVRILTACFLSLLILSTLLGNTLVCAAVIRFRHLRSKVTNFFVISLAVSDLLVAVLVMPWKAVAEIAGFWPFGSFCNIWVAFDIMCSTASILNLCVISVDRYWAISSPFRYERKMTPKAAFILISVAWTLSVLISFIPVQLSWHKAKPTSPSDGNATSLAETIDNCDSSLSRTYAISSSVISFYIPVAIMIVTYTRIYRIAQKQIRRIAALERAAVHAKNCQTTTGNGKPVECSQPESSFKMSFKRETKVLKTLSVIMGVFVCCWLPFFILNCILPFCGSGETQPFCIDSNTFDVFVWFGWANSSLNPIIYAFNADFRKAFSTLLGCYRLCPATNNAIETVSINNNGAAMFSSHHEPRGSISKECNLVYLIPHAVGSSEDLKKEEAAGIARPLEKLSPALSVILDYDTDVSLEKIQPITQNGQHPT
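Inducible HEK293 T-REx D1 cells, force-coupled to calcium signalling, were plated at 4000 cells/well with tetracycline and held overnight at 30 C. After no-wash calcium dye loading, compound-evoked calcium rise over 180 s flagged agonists.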
D1 antag = human D1 dopamine receptor antagonism | P21728 | HEK293 TREx D1 cells, calcium flux, dopamine EC80; active compounds read low | activity change, negative = inhibition, % at 10 µM | hit rate 3.2% among 360,000 | AID 504652; in the data active = activity change below about -30%
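Kinetic fluorescence of a calcium dye serves as the read-out. D1-expressing Hek293 Trex cells, induced overnight at 30 C, are exposed to compound for 180 s before an EC80 dopamine addition, then read 180 s further.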
D1 potentiator = potentiators of human D1 dopamine receptor; P21728; HEK293 TREx D1 cells, calcium flux, dopamine EC20 potentiation; potentiation, % at 10 µM; hit rate 0.036% among 360,000; AID 504651; in the data active = potentiation above about 30%
Hits are given with their value; - = inactive; ? = inconclusive; . = no result shown; ! = not active in a repeat. Only some compounds are listed: those with a hit (about 6% of all), similar ones and a draw of the others.

SMILES	D3 ag	D3 antag	D1 agonist	D1 antag	D1 potentiator
O=C(NCCc1csc(-c2ccc(Cl)cc2)n1)c1cccs1	-	.	-	-	-
CCOC(=O)C1=CCC2c3c(c4ccccc4n3C)C(=O)C1N2C(=O)OC(C)(C)C (configuration not stated)	-	?	-	-	-
CCn1nnc2cc(C(=O)Nc3cc(C)ccc3C)ccc21	-	.	-	-	-
O=C(CCNC(=O)Cn1cnc2ccccc2c1=O)NCC1COc2ccccc2O1 (configuration not stated)	-	-58	-	-	-
CC1(C(=O)NS(=O)(=O)c2cccc(Cl)c2)CCN1C(=O)Cc1ccc(Cl)cc1Cl (configuration not stated)	-	-83	.	.	.
FC(F)(F)c1cccc(N2CCN(CC3CC4C=CC3C4)CC2)c1 (configuration not stated)	-	-72.4	-	-	-
COc1ccc(-c2nsc(NC(=O)c3oc4cc(C)c(C)cc4c3C)n2)cc1	-	.	-	-	-
COc1cc(/C=C2\SC(=S)N(NC(=O)c3cccnc3)C2=O)ccc1O	-	-	-	-	-
Cc1ccc(C(=O)CSc2nc3ccccc3c(=O)[nH]2)cc1	-	-	-	-30	-
CCCCCc1cc(=O)oc2c(C(CCN3CCN(c4ccccc4)CC3)c3ccc(N(C)C)cc3)c(OC)cc(OC)c12 (configuration not stated)	-	-51.7	-	-	-
O=[N+]([O-])c1cccc(C=NNc2ccc3ccccc3n2)c1O	-	-54.4	.	.	.
CC(C)OC(=O)CSc1nnc(-c2ccc(Cl)cc2Cl)o1	-	-	-	-	-
CCOc1ccc(NC(=O)c2oc3ccccc3c2NC(=O)C(C)Oc2ccccc2)cc1 (configuration not stated)	-	.	-	-	-
Cc1ccc(N(C)S(=O)(=O)c2cccc(C(=O)NC3=NCCS3)c2)cc1	-	-	-	.	-
Cc1cc(NC(=O)/C=C/c2ccc(F)cc2)n(-c2nc3ccccc3[nH]2)n1	-	-	-	-36	-
CCc1cccc(C)c1NC(=O)C(CC)Sc1nc2ccncc2[nH]1 (configuration not stated)	-	.	-	-	-
CC(C)(C)c1ccc(C(=O)NC(Cc2ccccc2)C(=O)O)cc1 (configuration not stated)	.	.	-	-	-
N#CN=C(c1ccccc1)c1ccccc1	-	-	-	-	-
CCOc1ccc(-n2c(Cc3ccccc3)nnc2SCc2nc(-c3ccccc3C)no2)cc1	-	.	32	-	-
CCOC1=C2[C@@H](CN(S(=O)(=O)c3ccccc3C)[C@H]2c2ccc(Cl)cc2)[C@H]2C(=O)N(c3ccccc3)C(=O)[C@H]2C1	-	-	.	.	.
Cc1ccc(C)c(N2CCN(c3nc4ccccc4c(=O)n3-c3ccc(Cl)cc3)CC2)c1	-	.	-	-56.2	-
CC1(C)Oc2ccc3ccc(=O)oc3c2[C@@H](O)[C@@H]1O	87.4	-	-	-	-
O=C(c1ccco1)N1CCN(CC(O)COc2ccc(Br)cc2)CC1 (configuration not stated)	34.7	-	-	-	-
Cc1ccccc1CC1(CO)CCCN(Cc2nc(-c3cccs3)oc2C)C1 (configuration not stated)	-	-104	-	-	-
Cc1cccnc1C(c1ccc(F)cc1)N(C)C(=O)C1CCN(CCCOc2ccc(F)cc2)CC1 (configuration not stated)	-	-94	.	.	.
SMILES	D3 ag	D3 antag	D1 agonist	D1 antag	D1 potentiator
CCc1ccc(NC(=O)CCS(=O)(=O)c2ccc3c(c2)n(C)c(=O)c(=O)n3C)cc1	-	.	-	-	-
CCOc1ccc(Nc2nn(-c3ccc(OC(F)(F)F)cc3)nc2C(C)=O)cc1	-	.	-	-	-
COc1ccc(CCNC(=O)c2cnc3ccc(C)cn3c2=O)cc1OC	-	.	-	-	-
CCC(CC)C(=O)Nc1ccc(-c2cn3cccnc3n2)cc1	-	-	-	-31!	-
CCOc1ccccc1NC(=O)COn1nnc2ccc(Cl)cc21	-	-	30	-	-
COc1ccc(CC(=O)Oc2ccc(C)cc2C)cc1	-	-	-	-	-
Cc1cccc(C)c1NC(=O)C(=O)NCCCN1CCOCC1	-	-	-	-	-
CN(C)c1cccc(CNC(=O)c2ccc3nc([C@@H]4O[C@H](CO)[C@H](O)[C@H](O)[C@H]4O)[nH]c3c2)c1	-	-	.	.	.
COc1ccccc1OCCSc1nc2ccccc2n1CC(=O)N1CCOCC1	-	.	-	-	-
CC(C)Cc1cc(CN2CCCC(CO)(Cc3cccc(Cl)c3)C2)[nH]n1 (configuration not stated)	-	-67.0	-	-	-
COC(=O)c1cc(CNC(=O)c2ccc(S(=O)(=O)N(C)c3ccccc3)cc2)ccc1OC	-	-	-	-68	-
Cc1ccc(C)c(CN2CCC(CNC(=O)Nc3ccc(Cl)cc3)CC2)c1	-	-	-	-33	-
Cc1nc(-c2ccc(F)cc2)sc1CCNC(=O)C(=O)Nc1ccc2c(c1)OCCO2	-	.	-	-	-
CS(=O)(=O)c1ccc(C(=O)OCC(=O)NC(=O)C2COc3ccccc3O2)cc1[N+](=O)[O-] (configuration not stated)	-	-	.	.	.
Cc1cc(-c2csc(N)n2)c(C)n1CCc1ccccc1	31.6	-	-	-	-
CCOC(=O)C1CCN(Cc2cc(=O)oc3cc(C)ccc23)CC1	-	-	-	-	-
N#CCN=C(c1ccccc1)c1ccccc1	-	-	-	-47.3	-
CCc1ccc(Nc2cc(C)nc3nc(Cc4ccc(Cl)cc4)nn23)cc1	-	.	-	-	-
CCCOc1ccc(NC(=O)CC2C(=O)N(c3ccc(OC)cc3)C(=O)N2CCc2ccncc2)cc1 (configuration not stated)	-	.	-	-42	-
C[C@@H](NC(=O)[C@@H]1Cc2ccccc2CN1C(=O)OC(C)(C)C)C(=O)NC1CCCC1	-	-	-	-40.5	-
COc1cc2cc(CNc3ccccc3)c(=O)n(CC(=O)Nc3ccc(C)c(Cl)c3)c2cc1OC	-	.	30.4	-	-
O=C(Nc1cccc(F)c1)Nc1ccccn1	-	-	-	-37.3	-
CCOc1ccccc1NC(=O)c1ccc(F)c(S(=O)(=O)N2CCN(c3ccc(F)cc3)CC2)c1	-	.	-	-	-
O=C1c2ccccc2C(Nc2ccccc2F)N1c1cccnc1 (configuration not stated)	-	-	-	-35	.
CCCCN1CCCC1C(=O)Nc1c(C)cc(C)cc1C (configuration not stated)	-	.	.	.	.
CCN1C(=NCCN2CCOCC2)N[C@@H](CCc2ccccc2)C(C(=O)OC)=C1C	.	.	-	-	-

From PubChem BioAssay
